Source: the supplement of paper PMC11732987, “Enantioselective OTUD7B fragment discovery through chemoproteomics screening and high-throughput optimisation” (Communications Chemistry, 2025)

Tests used:
Experiment in all cases: log2 ratio of Biotin-Ahx-Ub-VS probe labelling (fragment/DMSO); higher = less target engagement (more negative = stronger competition), active = hit call of the paper (q ≤ 0.05, log2 ratio ≤ -1)
Details in all cases: compound concentration: 200 uM; treatment time: 3 h
[1] = molecular target: T1, OTUD6B (UniProt Q8N6M0)
T1 sequence (whole entry): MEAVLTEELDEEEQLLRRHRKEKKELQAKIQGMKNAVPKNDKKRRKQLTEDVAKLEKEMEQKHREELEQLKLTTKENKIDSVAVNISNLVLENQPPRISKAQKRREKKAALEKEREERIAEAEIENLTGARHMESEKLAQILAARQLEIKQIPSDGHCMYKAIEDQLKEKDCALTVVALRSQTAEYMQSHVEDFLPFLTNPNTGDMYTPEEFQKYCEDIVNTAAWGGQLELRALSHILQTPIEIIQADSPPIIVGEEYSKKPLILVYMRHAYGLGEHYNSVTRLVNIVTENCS
In short: (§1)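 Each value is an average log2 ratio of fragment to vehicle, tested by unpaired t-test. The underlying Spectronaut label-free quantities were global-median-normalised, and only proteins with ≥2 unique peptides were included. Triplicate HEK293T lysate samples (495 µg) were exposed to fragment at 200 µM or vehicle for 3 h, then to Biotin-Ahx-Ub-VS at 0.5 µM final for 1 h, before NeutrAvidin enrichment of labelled DUBs, LysC and trypsin digestion, and diaPASEF LC-MS/MS.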

[2] = molecular target: T2, OTUD7B (UniProt Q6GQQ9)
T2 sequence (whole entry): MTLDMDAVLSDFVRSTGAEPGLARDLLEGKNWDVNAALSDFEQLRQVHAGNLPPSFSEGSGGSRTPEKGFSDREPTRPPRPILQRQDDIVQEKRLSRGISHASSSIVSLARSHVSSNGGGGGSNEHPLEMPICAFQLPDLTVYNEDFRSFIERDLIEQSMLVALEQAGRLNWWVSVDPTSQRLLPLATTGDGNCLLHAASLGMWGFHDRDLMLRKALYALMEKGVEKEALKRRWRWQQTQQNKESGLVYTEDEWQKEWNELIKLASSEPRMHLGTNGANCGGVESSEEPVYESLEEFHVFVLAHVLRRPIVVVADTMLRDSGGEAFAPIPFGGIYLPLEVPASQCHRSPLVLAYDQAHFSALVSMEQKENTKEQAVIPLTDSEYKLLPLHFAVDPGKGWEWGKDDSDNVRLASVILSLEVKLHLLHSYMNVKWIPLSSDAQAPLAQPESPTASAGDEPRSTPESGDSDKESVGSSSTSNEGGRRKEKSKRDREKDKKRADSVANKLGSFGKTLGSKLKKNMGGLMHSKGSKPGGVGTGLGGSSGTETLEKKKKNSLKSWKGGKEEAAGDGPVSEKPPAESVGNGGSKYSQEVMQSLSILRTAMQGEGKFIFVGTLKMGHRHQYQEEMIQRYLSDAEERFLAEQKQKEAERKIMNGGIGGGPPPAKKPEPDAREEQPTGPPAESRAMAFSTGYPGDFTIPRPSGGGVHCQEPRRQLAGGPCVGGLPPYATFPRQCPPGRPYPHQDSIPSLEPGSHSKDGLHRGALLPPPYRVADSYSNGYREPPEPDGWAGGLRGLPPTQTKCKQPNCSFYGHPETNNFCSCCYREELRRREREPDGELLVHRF
In short: as §1

[3] = molecular target: PRPF8 (UniProt Q6P2Q9)
In short: as §1

[4] = molecular target: T3, PSMD7 (UniProt P51665)
T3 sequence (whole entry): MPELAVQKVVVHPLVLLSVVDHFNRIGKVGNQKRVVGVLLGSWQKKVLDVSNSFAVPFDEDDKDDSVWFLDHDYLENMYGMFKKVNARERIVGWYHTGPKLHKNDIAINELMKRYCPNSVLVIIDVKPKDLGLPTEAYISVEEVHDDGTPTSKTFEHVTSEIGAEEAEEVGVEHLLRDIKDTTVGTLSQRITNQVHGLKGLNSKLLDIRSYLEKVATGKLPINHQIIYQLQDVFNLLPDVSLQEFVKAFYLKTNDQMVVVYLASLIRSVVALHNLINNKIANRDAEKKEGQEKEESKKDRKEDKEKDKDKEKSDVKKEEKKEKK
In short: as §1

[5] = molecular target: UCHL1 (UniProt P09936)
In short: as §1

[6] = molecular target: T4, UCHL3 (UniProt P15374)
T4 sequence (whole entry): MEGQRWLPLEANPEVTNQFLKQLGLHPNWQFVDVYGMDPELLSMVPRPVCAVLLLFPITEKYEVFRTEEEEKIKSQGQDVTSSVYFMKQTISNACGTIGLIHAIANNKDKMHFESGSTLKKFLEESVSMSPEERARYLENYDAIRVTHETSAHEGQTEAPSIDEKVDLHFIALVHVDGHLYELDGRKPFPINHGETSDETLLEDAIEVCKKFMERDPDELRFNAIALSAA
In short: as §1

[7] = molecular target: T5, UCHL5 (UniProt Q9Y5K5)
T5 sequence (whole entry): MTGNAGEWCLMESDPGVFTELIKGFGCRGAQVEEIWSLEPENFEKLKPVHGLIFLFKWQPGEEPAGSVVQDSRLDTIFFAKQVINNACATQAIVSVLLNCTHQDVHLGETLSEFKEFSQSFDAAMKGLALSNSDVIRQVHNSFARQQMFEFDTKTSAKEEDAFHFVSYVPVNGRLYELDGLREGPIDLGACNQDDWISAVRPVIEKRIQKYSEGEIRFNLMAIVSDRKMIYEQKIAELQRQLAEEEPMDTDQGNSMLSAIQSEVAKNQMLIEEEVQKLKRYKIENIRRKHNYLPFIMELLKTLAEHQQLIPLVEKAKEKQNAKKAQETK
In short: as §1

[8] = molecular target: USP10 (UniProt Q14694)
In short: as §1

[9] = molecular target: T6, USP15 (UniProt Q9Y4E8)
T6 sequence (whole entry): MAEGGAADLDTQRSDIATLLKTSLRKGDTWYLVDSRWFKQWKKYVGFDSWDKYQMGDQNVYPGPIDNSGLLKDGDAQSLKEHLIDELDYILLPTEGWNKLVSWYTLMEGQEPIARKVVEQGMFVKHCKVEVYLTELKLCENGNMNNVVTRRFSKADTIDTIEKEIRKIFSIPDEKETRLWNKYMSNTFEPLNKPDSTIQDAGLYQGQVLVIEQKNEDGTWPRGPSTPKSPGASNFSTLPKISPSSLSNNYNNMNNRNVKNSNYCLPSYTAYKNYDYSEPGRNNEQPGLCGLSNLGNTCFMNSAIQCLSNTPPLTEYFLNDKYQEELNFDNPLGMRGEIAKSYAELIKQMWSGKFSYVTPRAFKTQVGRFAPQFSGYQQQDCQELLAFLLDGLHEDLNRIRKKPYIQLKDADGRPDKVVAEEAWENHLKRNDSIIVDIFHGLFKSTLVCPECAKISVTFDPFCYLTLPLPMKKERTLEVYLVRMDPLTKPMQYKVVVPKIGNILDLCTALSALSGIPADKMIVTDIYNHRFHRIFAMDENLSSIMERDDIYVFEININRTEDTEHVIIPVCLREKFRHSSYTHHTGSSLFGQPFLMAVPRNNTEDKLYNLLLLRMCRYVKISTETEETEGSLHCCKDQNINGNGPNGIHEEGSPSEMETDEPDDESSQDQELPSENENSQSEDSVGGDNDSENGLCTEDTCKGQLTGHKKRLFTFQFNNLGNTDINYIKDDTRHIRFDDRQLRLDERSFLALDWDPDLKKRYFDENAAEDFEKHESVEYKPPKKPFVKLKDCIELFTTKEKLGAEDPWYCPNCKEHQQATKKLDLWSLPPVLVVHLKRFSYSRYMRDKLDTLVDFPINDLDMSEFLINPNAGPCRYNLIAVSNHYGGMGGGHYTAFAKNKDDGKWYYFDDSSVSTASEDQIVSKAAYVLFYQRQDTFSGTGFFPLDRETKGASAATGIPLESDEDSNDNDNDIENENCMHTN
In short: as §1

[10] = molecular target: USP16 (UniProt Q9Y5T5)
In short: as §1

Measured: log2 ratio of Biotin-Ahx-Ub-VS probe labelling

USP10, sequence (Q14694 whole entry): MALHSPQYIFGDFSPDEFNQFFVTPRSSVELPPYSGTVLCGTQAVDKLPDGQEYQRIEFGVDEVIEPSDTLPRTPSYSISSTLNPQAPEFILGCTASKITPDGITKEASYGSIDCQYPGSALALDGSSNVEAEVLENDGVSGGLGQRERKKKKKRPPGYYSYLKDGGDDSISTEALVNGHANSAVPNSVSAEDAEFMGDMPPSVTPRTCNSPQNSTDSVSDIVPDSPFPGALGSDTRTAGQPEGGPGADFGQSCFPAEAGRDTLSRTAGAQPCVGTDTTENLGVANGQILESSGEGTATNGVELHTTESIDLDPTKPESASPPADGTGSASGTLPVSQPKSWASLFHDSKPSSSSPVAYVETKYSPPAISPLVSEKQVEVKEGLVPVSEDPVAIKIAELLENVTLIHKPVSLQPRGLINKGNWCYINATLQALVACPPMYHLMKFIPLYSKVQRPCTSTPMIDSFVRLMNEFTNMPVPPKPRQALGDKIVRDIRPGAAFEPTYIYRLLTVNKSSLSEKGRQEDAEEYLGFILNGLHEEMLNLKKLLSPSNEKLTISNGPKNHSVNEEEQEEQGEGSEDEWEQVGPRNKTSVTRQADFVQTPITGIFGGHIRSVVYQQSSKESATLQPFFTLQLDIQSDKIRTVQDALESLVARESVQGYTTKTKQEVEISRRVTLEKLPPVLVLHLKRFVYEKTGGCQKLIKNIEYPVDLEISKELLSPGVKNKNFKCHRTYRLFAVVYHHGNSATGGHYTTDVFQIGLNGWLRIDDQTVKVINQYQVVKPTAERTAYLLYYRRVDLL
USP16, sequence (Q9Y5T5 whole entry, looked up): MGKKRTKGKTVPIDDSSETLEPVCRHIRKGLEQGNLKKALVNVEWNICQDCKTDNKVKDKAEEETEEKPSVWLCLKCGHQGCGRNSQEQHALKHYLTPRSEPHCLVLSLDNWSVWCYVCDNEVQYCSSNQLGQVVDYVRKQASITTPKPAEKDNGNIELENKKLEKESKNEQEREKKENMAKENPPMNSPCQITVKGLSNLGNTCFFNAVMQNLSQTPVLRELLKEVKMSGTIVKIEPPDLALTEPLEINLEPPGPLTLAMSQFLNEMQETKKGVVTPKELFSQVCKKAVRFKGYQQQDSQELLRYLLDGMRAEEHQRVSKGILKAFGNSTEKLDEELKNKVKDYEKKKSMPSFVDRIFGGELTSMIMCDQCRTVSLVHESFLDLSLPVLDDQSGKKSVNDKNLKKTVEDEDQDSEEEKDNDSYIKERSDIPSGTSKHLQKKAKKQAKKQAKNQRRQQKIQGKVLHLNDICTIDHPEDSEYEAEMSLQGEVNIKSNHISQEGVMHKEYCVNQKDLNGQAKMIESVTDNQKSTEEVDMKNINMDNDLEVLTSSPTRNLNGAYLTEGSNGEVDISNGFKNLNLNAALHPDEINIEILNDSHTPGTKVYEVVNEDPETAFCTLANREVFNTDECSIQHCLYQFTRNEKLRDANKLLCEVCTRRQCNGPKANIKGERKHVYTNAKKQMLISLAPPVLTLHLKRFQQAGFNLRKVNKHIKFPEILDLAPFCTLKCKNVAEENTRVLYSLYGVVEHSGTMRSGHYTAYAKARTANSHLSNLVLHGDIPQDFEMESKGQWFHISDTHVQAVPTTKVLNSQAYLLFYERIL
UCHL1, sequence (P09936 whole entry, looked up): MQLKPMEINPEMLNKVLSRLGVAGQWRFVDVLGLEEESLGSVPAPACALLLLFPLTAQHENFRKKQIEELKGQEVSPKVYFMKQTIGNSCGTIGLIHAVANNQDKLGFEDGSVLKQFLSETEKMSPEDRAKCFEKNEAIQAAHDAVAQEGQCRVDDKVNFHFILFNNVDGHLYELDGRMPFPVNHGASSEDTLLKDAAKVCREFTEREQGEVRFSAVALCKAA

CCN(Cc1ccc(C#N)cc1F)C(=O)CCl
inactive: [1] -0.409 | [2] -0.641 | [3] 0.0668 | [4] -0.234 | [6] 0.0414 | [7] -0.5 | [8] -0.11 | [9] -0.275 | [10] 0.17
active: [5] -1.35
